Laboratory results reported in PubChem BioAssay AID720517 (National Center for Advancing Translational Sciences (NCATS), 2013).
Results filed as inconclusive are left out. Where a call stands in place of a potency, no number is given. Activity calls are given as the source filed them. Calls come from the whole dose curve; as a rule, active = well fitted activation curve with a large enough effect; inconclusive = small, poorly fitted or top-dose-only effect; inactive = flat fitted curve, though single readings scatter.

Assay: qHTS for Inhibitors of Cell Surface uPA Generation: FP59 Counterscreen for Cherry-picked Compounds
Potency is the fitted concentration of half-maximal effect.

| Compound | Potency |
| --- | --- |
| Cc1cc(C)nc(NC(=O)CSc2nccc(C)n2)n1 | inactive |
| CC(OC(=O)c1cccc(-n2cnnn2)c1)C(=O)Nc1ccc(F)c(F)c1F (stereo unspecified) | inactive |
| CC(C)NC(=O)NC(=O)CN1C(=O)NC(Cc2c[nH]c3ccccc23)C1=O (stereo unspecified) | inactive |
| Cc1ccccc1C(=O)NCC(=O)Nc1ccc(C)c(S(=O)(=O)N2CCCCCC2)c1 | inactive |
| N/C(=N/OC(=O)c1ccccc1F)c1nonc1N | inactive |
| C[C@@]12C(=O)N(CC3CCCO3)CC(=O)N1[C@H]1c3cc(Cl)ccc3OC[C@@H]1[C@@H]2c1ccccc1 (stereo partly specified) | inactive |
| Cc1nc2nc(C)c(NS(=O)(=O)c3ccc(Cl)cc3)c(=O)n2[nH]1 | inactive |
| COCCOC(=O)C1=C(C)NC(=O)NC1c1cccc2ccccc12 (stereo unspecified) | inactive |
| CC(C)N1CCc2c(sc(NC(=O)CCc3ccccc3)c2C(N)=O)C1 | inactive |
| Nc1ccc(S(=O)(=O)c2ccccc2)nc1 | inactive |
| CC(O)[C@H]1CNC(=O)C(=O)N1CCc1cccc(F)c1 (stereo partly specified) | inactive |
| COc1ccc(C2=NS(=O)(=O)N(C)C(C(=O)NCc3ccccn3)=C2)cc1 | inactive |
| COc1ccc(C[C@@H]2OC3(C=CC(=O)C=C3)O[C@H]2Cc2ccc(OC)cc2)cc1 | inactive |
| CSc1nc(-c2ccccc2)nc(C(Cl)Cl)n1 | inactive |
| COC(=O)CSc1nc(N2CCOCC2)c2c(c1C#N)CCCC2 | inactive |
| Cc1ccc(NC(=O)C(C)S)cc1 (stereo unspecified) | inactive |
| Cc1ccccc1S(=O)Cc1ccc(C(=O)N2CCN(C(=O)c3ccco3)CC2)o1 (stereo unspecified) | inactive |
| CCC(NC(=O)Cc1c(C)c2c(cc(C)c3c(C)c(C)oc32)oc1=O)C(=O)O (stereo unspecified) | inactive |
| COC(=O)[C@]1(Cc2ccccc2)N[C@H](CN(C)C(=O)Nc2ccccc2)[C@@H]2C(=O)N(Cc3ccccc3)C(=O)[C@@H]21 | inactive |
| CC(C)OC(=O)Nc1ccc(-c2ccc(NC(=O)OC(C)C)cc2Cl)c(Cl)c1 | inactive |
| CCOC(=O)CN1C(=O)N[C@@H](c2ccco2)C(C(=O)OC)=C1C | inactive |
| COCc1c(C(=O)Nc2nc(C)cs2)oc2ccccc12 | inactive |
| Cc1ccc(NS(=O)(=O)c2c(C)nc3sccn3c2=O)c(C)c1 | inactive |
| COc1ccc(-n2ncc3c(=O)n(CC(=O)NC(C)C)cnc32)cc1 | inactive |
| O=C(O)c1ccc(-c2ccc(/C=C3\NC(=O)N(Cc4ccc(Cl)cc4)C3=O)o2)cc1 | inactive |
| Cc1nn(C)c(C)c1S(=O)(=O)N1CCC(C(=O)NC2CCCCCC2)CC1 | inactive |

| Compound | Potency |
| --- | --- |
| COc1ccc(C(=O)NCCOC(C)C)cc1OC1CCN(C(C)=O)CC1 | inactive |
| O=C(NC1CC1)C1CCCN(C(=O)NC2CCCCC2)C1 (stereo unspecified) | inactive |
| COc1cc(N/C(N)=N/c2nc(C)cc(C)n2)cc(OC)c1 | inactive |
| CCCc1nc2c(=O)n(C)c(=O)[nH]c2n1CCC | inactive |
| COc1ccc(C2=Nc3ccccc3C2(O)CCN2C(=O)c3ccccc3C2=O)cc1 (stereo unspecified) | inactive |
| COCCOc1ccc(C(F)(F)F)cc1NC(=O)COC(=O)Cc1c[nH]c2ccccc12 | inactive |
| CN(C)c1cccc(Oc2nc3c(c(=O)n(C)c(=O)n3C)n2C)c1 | inactive |
| CCOC(=O)c1c(NC(=S)NC)sc2c1CCCC2 | inactive |
| CC(NC(=O)NC1CCCCC1)C(c1cccs1)N1CCN(C)CC1 (stereo unspecified) | inactive |
| N#CCC(=O)N/N=C/c1ccc(OCC(=O)Nc2ccc(F)cc2)cc1 | inactive |
| CCc1c(C)sc(NC(=S)N2CC(C)OC(C)C2)c1C(=O)OC (stereo unspecified) | inactive |
| CN(CCCNC(=O)Cn1cccc1C(=O)c1ccccc1)C1CCCCC1 | inactive |
| O=C(Nc1cccc(-c2nn[nH]n2)c1)c1ccc(Cl)s1 | inactive |
| CC1(C)S[C@@H]2[C@H](NC(=O)C(C(=O)O)c3ccccc3)C(=O)N2[C@H]1C(=O)O (stereo partly specified) | inactive |
| CCC(=O)Nc1nc(-c2cc([N+](=O)[O-])cs2)cs1 | inactive |
| COc1ccc(C(=O)CC(=O)C(=O)Nc2ccccc2)cc1 | inactive |
| COc1ccccc1C(=O)Nc1cccc(C(=O)c2ccccc2)c1 | inactive |
| C=CCOC(=O)C1=C(C)NC(C)=C(C(=O)OCC=C)C1c1cn(-c2ccccc2)nc1-c1ccco1 | inactive |
| CC(C)CN(C(=O)CN1CCC(C)CC1)c1c(N)n(CC(C)C)c(=O)[nH]c1=O | inactive |
| O=C1OCC/C1=C\c1ccc(O)cc1 | inactive |
| O=C1CCCc2ccccc2N1Cc1ccc(F)cc1 | inactive |
| COc1ccc(CN2CCN(Cc3ccc(C(F)(F)F)cc3)CC2)cc1 | inactive |
| CCCCn1c(=NC(=O)c2ccco2)c(C(=O)OCC)cc2c(=O)n3cccc(C)c3nc21 | inactive |
| COc1ccc(NC(=O)CN2C(=O)CSc3ncccc32)cc1 | inactive |
| CCCCn1c(-c2cccnc2)nc2cc3[nH]c(=O)c(C(C)C)nc3cc21 | inactive |
| COc1ccc(N2CC(C(=O)Nc3nnc(SCCC4OCCO4)s3)CC2=O)cc1 (stereo unspecified) | inactive |

| Compound | Potency |
| --- | --- |
| CCOC(=O)C1CCN(CC(=O)Nc2cc(C)nn2-c2nc3ccccc3s2)CC1 | inactive |
| CC(C)N1CCc2c(sc(NC(=O)Cc3ccccc3)c2C(N)=O)C1 | inactive |
| CCO[C@H]1OC(C(=O)N2CCCCCCC2)=C[C@@H](c2ccc(C(F)(F)F)cc2)[C@@H]1CCCO | inactive |
| N#CCCN(C(=O)COC(=O)c1ccc2c(c1)NC(=O)CS2)c1ccc2c(c1)OCCO2 | inactive |
| CC(C)(O)C#Cc1ccc(C(=O)N2CCCC(CCC(=O)NCc3ccccc3F)C2)cc1 (stereo unspecified) | inactive |
| COCCN1C(=O)C(=O)/C(=C(/O)c2ccc(S(=O)(=O)N3CCOCC3)cc2)C1c1cccc([N+](=O)[O-])c1 (stereo unspecified) | inactive |
| COc1ccc(CCNC(=O)CSc2nc(N)c3c(C)c(C)oc3n2)cc1OC | inactive |
| Cc1ccc(NC(=O)CSc2nncn2N)cc1C | inactive |
| Cc1ccc(S(=O)(=O)N2CCC(C)CC2)cc1 | inactive |
| COc1ccc(C(c2sc3nc(C)nn3c2O)N2CCC(C(N)=O)CC2)cc1OC (stereo unspecified) | inactive |
| NC(=O)c1cc2c3ccccc3ccn2c1-c1ccccc1 | inactive |
| COc1ccc([C@@H]2[C@@H]3C(=O)N(C(C)(C)C)C(=O)[C@@H]3[C@]3(C)C(=O)N(c4cccc(Cl)c4)C(=O)N23)cc1 | inactive |
| CC(NC(=O)C1CCC(C(=O)NC(C)c2ccccc2)CC1)c1ccccc1 (stereo unspecified) | inactive |
| Cc1cccc(-c2nc(CS(=O)CC(=O)NCc3cccs3)c(C)o2)c1 (stereo unspecified) | inactive |
| CCC(C)Nc1cc(C)nc2ncnn12 (stereo unspecified) | inactive |
| O=C(NCc1ccc2c(c1)OCO2)c1ccccn1 | inactive |
| CSCC[C@H](NC(=O)[C@H](Cc1ccccc1)n1c(=O)[nH]c2ccccc2c1=O)C(=O)N1CCC[C@H]1C(=O)O | inactive |
| CC1CCC(NC(=O)c2nn(C)c3c2CS(=O)(=O)c2ccccc2-3)CC1 (stereo unspecified) | inactive |
| O=C(CSc1ccc([N+](=O)[O-])cn1)Nc1nccs1 | inactive |
| Cc1ccc2[nH]c(CN3CCN(C)C(CCO)C3)c(C)c2c1 (stereo unspecified) | inactive |
| C[C@@H](NC(=O)c1nc[nH]c1C(=O)NCc1ccc(CNC(=O)OC(C)(C)C)cc1)c1ccccc1 | 58.5 µM (active) |
| COCCNC(=O)C(c1c[nH]c2ccccc12)N(C(=O)c1snc(C(N)=O)c1N)c1cccc(OC)c1 (stereo unspecified) | inactive |
| NS(=O)(=O)c1ccc(CCNC(=O)c2ccc(Cl)s2)cc1 | inactive |
| COc1cc(C(C)=O)ccc1OCc1cn(CC(=O)c2ccc(O)cc2)nn1 | inactive |
| Cc1noc(C)c1COc1ccc(C(=O)N2CCN(S(=O)(=O)c3ccc(Cl)cc3)CC2)cc1 | inactive |
| COc1cc(NC(=O)COC(=O)c2cc(S(=O)(=O)N3CCCCC3)ccc2Cl)c(C)cc1[N+](=O)[O-] | inactive |

| Compound | Potency |
| --- | --- |
| OCCN(Cc1ccccc1)CC(O)COc1ccc2c(c1)OCO2 (stereo unspecified) | inactive |
| O=c1[nH]c2ccccc2cc1CN(CC1CCCO1)S(=O)(=O)c1ccccc1 (stereo unspecified) | inactive |
| COc1ccc(S(=O)(=O)N2CCOCC2)cc1NC(=O)CN1C(=O)NC2(CCCC2)C1=O | inactive |
| CCc1nccn1CCC(=O)N1CCc2c([nH]c3ccccc23)C1CC(C)C (stereo unspecified) | inactive |
| O=C(Nc1cccc(NC(=O)c2ccc(F)cc2)c1)c1ccc(F)cc1 | inactive |
| O=C1[C@H]2[C@@H](c3ccc(F)cc3)N3C(=O)N(c4ccccc4)C(=O)[C@@]3(Cc3ccc(Cl)cc3)[C@H]2C(=O)N1C1CCCCC1 | inactive |
| CCOc1ccc(OCC)c(NC(=O)c2ccc(CNc3c(N4CCCC4)c(=O)c3=O)cc2)c1 | inactive |
| C=C(C)C(=O)O[C@H]1C/C(C)=C\C(=O)/C=C(\C)[C@H](O)[C@@H]2OC(=O)C(=C)[C@@H]21 | inactive |
| O=C1C[C@@H]2CCN3C(=O)CCC[C@@H]([C@H]23)[C@H]1Cc1ccccc1 | inactive |
| COc1ccc(C)cc1NC(=O)CSCc1cc(=O)n2c(C)csc2n1 | inactive |
| CC(=O)c1ccc2c(c1)c1ccccc1n2CC(C)C | inactive |
| COc1ccc(/C=N/NC(=O)COc2ccc3ccccc3c2)c(C(=O)O)c1OC | inactive |
| COC(=O)C1C(=O)c2c([nH]c(C(=O)OC3CCCCC3)c2C)CC1C (stereo unspecified) | inactive |
| CC1(C)Oc2ccc3ccc(=O)oc3c2[C@@H](O)[C@H]1O | inactive |
| O=C(CN1CCN(Cc2ccc(Cl)cc2)C1=O)NCc1cccs1 | inactive |
| CCOc1ccc(C2(C)CC(=O)N(C)C2=O)cc1 (stereo unspecified) | inactive |
| Cc1cc(C)n(-c2cc(C(=O)O)cc(C(=O)O)c2)n1 | inactive |
| CCc1ccccc1N(CC(=O)N1CCCC1)S(C)(=O)=O | inactive |
| CN(c1ccccc1)S(=O)(=O)c1ccc(C(=O)Nc2nnc(C3CC3)o2)cc1 | inactive |
| CCOC(=O)CC(=O)CSc1nc2c(C)c(C)ccc2cc1C | inactive |
| O=C(CCS(=O)(=O)c1ccc2c(c1)NC(=O)CS2)NCCc1ccc(Cl)cc1 | inactive |
| O=C(Nn1cnnc1)c1ccc(Cl)cc1 | inactive |
| CCC(CC)Nc1ccc(C(CC(N)=O)NC(=O)Cc2ccc(Br)cc2)cc1[N+](=O)[O-] (stereo unspecified) | inactive |
